# Results published in PubChem BioAssay AID651815 (National Center for Advancing Translational Sciences (NCATS), 2012).
# About 1,100 (52%) of roughly 2,100 compounds were called active. Not shown: some 29% with an inconclusive outcome. The call rests on the fitted dose curve; in most records, active means well fitted inhibition curve with a large enough effect; inconclusive means small, poorly fitted or top-dose-only effect; inactive means no such curve, though single readings can be large or run the other way. So high a share suggests a set chosen from earlier hits. The list shows a part of the results.
# Target: DNA dC->dU-editing enzyme APOBEC-3F (Homo sapiens) (UniProt Q8IUX4)
# Sequence (Q8IUX4 whole entry, looked up): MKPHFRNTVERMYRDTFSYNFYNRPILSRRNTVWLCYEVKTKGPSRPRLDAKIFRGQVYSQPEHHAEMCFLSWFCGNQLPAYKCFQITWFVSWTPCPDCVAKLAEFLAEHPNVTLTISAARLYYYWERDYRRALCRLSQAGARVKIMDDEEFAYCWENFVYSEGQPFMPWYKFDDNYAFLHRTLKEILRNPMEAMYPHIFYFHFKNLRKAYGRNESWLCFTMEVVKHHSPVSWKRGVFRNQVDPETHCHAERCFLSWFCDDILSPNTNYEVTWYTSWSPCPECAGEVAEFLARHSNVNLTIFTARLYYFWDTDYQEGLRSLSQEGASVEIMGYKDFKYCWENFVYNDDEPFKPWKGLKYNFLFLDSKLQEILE
# Assay: qHTS for inhibitors of Vif-A3F interactions: Cherry picks counterscreen; further: nearly all actives have a fitted effect of over 65% in size
# Conditions: HeLa A3F-eYFP/Vif cells, eYFP fluorescence, 24 h; series mostly up to 46.1 µM; activity, negative = inhibitor: at the top concentration
# Text: The recent discovery and characterization of host restriction factors, which provide a potent defense to invading retroviruses, has provided new targets for antiviral drug development. APOBEC3G (A3G) and APOBEC3F (A3F) are potent cytidine deaminases that block HIV-1 replication; HIV-1 expresses the Vif protein, which counteracts A3G and A3F by binding to them and inducing their proteasomal degradation. The Vif-A3G and Vif-A3F interactions provide two potential targets for development of small molecules which can interfere with the ability of Vif to degrade A3G or A3F. […] To identify inhibitors that can interfere with Vif mediated degradation of A3G and A3F, we have developed Hela cell lines that stably express A3G or A3F tagged with eYFP at the C-terminal end (A3G-eYFP or A3F-eYFP, respectively) and Vif. In the absence of an inhibitor, Vif induces degradation of A3G-eYFP and A3F-eYFP, and the cells are not fluorescent. In the presence of an inhibitor, it is expected that Vif will be unable to degrade A3G-eYFP and/or A3F-eYFP, resulting in an increase in yellow fluorescence. In this counterscreen assay, Vif A3F was screened against the cherry picks ordered from the MLSMR. NIH Chemical Genomics Center [NCGC] NIH Molecular Libraries Probe Centers Network [MLPCN] MLPCN Grant: MH093245 Assay Submitter (PI): Vinay Pathak, National Cancer Institute
# A3F-Vif cells were harvested from T225 flask and resuspended in phenol free OPTI-MEM medium with 5% FBS. Then 5 uL of 140,000 cells/mL resuspended cells was dispensed into each well of low base Aurora COC 1,536-well plates (black walled, clear bottom) using a Multidrop Combi dispenser. After overnight culture at 37 deg C with 5% CO2, a total of 23 nL of compounds at 5 selected concentrations from the NPC or positive control (2 mM stock of MG132) in DMSO was transferred to each well of the assay plate using a pintool (Kalypsys, San Diego, CA), and the plates were further incubated at 37 deg C with 5% CO2 for 24 hours. After that, the plates were measured on Acumen Explorer (TTP Lab Tech). The fluorescence was detected by 488 nm/Ex and […].
# On the % scale 0 is the no-effect control and ±100 the full control effect; potency means the concentration at half of the fitted maximal effect.
Compound,Potency,"activity, negative = inhibitor"
CCN(CC)c1nc(C)c(C(=S)Nc2cc([N+](=O)[O-])ccc2Cl)s1,,-0.0972% (inactive)
Fc1ccc(CNc2nc3ccccc3n3nnnc23)cc1,11.6 µM (active),
CCOC(=O)c1cnc(-n2nc(C)cc2C)nc1NNc1cc(C)nc(-c2ccccc2)n1,,2.69% (inactive)
CCN1/C(=C/c2cc[n+](C)cc2)C=Cc2cc(C)ccc21,18.4 µM (active),
COc1ccc(NC(=O)C2(C)Cc3c(-c4cccc(NC(C)=O)c4)ccnc3O2)cn1 (centres undefined),7.04 µM (active),
COc1ccc2c(C)cc(SCC#N)nc2c1,16.4 µM (active),
N#CC1=C(N)Oc2ccc3ccc(O)cc3c2C1c1ccsc1 (centres undefined),,-11.7% [at 36.9 µM] (inactive)
Cc1cc(C)c(N2C(=O)CC(Sc3ccccc3N)C2=O)c(C)c1 (centres undefined),15.8 µM (active),
CN1CCN(c2ccc([N+](=O)[O-])cc2C(=O)c2ccc(Br)cc2)CC1,4.98 µM (active),
Cc1cc(NC(=O)Nc2nnc(N(C)Cc3ccccc3)s2)ccc1Br,,0.433% (inactive)
CC(C)CCNC(=O)c1ccc2c(c1)NC(=O)C(CS(=O)(=O)Cc1cccc(Br)c1)N2 (centres undefined),,-23.1% (inactive)
COc1cc(NC(=O)c2ccco2)c(C(=O)OCC(=O)c2c[nH]c3ccccc23)cc1OC,,-10.7% [at 36.9 µM] (inactive)
C/C(=N\NC(=O)C(C)n1nc(C)c([N+](=O)[O-])c1C)c1ccccc1O (centres undefined),,-0.91% (inactive)
CCOc1ccc(-c2cc(C(=O)NCCc3ccc(OC)c(OC)c3)c3c(-c4ccc(F)cc4)[nH]nc3n2)cc1,16.4 µM (active),
COCc1ccc(O)c2ncccc12,,-0.742% [at 36.9 µM] (inactive)
CN(C)c1ccc(/C=N/NC(=O)c2ccccc2Cl)cc1,3.53 µM (active),
COc1ccc(S(=O)(=O)Nc2cccc(-c3ccc4nncn4n3)c2)cc1F,1.98 µM (active),
CCOc1cc(/C=C2\CN(C)C/C(=C\c3ccc(O)c(OCC)c3)C2=O)ccc1O,2.5 µM (active),
N#CCSc1ccccc1NC(=O)COc1ccc(-c2nnco2)cc1,17.7 µM (active),
COc1cc(/C=C(\C#N)c2nc3ccccc3[nH]2)ccc1OCc1ccccc1F,16.4 µM (active),
CCOC(=O)c1[nH]c(C)c(C(=O)Nc2cc(OC)ccc2OC)c1C,1.77 µM (active),
c1ccc(N=Nc2ccc3cccccc2-3)cc1,15.8 µM (active),
CN(C)CCNc1ccc2ncn3c4ccc(O)cc4c(=O)c1c23,20.6 µM (active),

Compound,Potency,"activity, negative = inhibitor"
COc1cccc(C(=O)N/N=C/C(Br)=C/c2ccccc2)c1,2.8 µM (active),
Cc1ccc(NC(=S)Nc2ccccn2)c(C)c1,,1.93% (inactive)
CC(=O)Nc1sc(/C(C#N)=C\c2cccc(Cl)c2)nc1-c1ccc(C)cc1,11.6 µM (active),
COc1cc(/C=C2\C(=N)N3N=C(S(C)(=O)=O)SC3=NC2=O)ccc1OC(=O)c1ccco1,,29.8% (inactive)
CN(C)c1ccc(/C=C2\NC(=S)N(Cc3ccccc3)C2=O)cc1,2.23 µM (active),
COc1ccc(NC(=O)c2cc(-c3ccccc3OC)on2)cc1,6.27 µM (active),
C=CCSc1nc2ccccc2n1C(=O)/C=C/c1cc(OC)c(OC)c(OC)c1,6.27 µM (active),
COc1ccc(C(=O)N/N=C/c2ccccc2OC(=O)c2ccccc2)cc1,3.96 µM (active),
Cc1cccc(N=C2NC(=O)/C(=C/c3cccn3C)S2)c1,,-27.7% [at 36.9 µM] (inactive)
COc1ccc(N=Cc2c(O)c3ccccc3n2C(C)=O)cc1,16.4 µM (active),
O=C(NCc1cc(C(F)(F)F)ccc1Cl)c1cccc2c1C(=O)c1ccc(N3CCOCC3)cc1S2(=O)=O,18.4 µM (active),
COc1cc(/C=C/c2ccnc3ccccc23)ccc1N(C)C,23.1 µM (active),
COc1ccc(C(=O)C[n+]2cc(Br)cc3ccccc32)cc1,16.4 µM (active),
CCN(CC)c1ccc(/C=C/c2cccc[n+]2C)c(OC)c1,15.8 µM (active),
O=C(N/N=C/c1ccc2c(c1)OCO2)c1cc(-c2ccncc2)nc2ccccc12,6.27 µM (active),
CCOC(=O)C1C(=O)C=C(/C=C/c2ccc(N(C)C)cc2)CC1c1ccccc1 (centres undefined),16.4 µM (active),
FC(F)(F)c1ccccc1NC(=S)NN=C1CCCCCC1,,5.84% (inactive)
CC(/C=N/NC(=O)c1cccc(F)c1)=C\c1ccccc1,12.5 µM (active),
Cn1nnc2c[n+](CC(=O)c3ccc(Cl)cc3)cc(Br)c21,17.7 µM (active),
O=C(c1ccccc1)c1c2c(cc3sc4ccccc4[n+]13)-c1cccc3cccc-2c13,17.7 µM (active),
CCOC(=O)c1c(-c2ccc(OC)cc2)csc1/N=C/C1=C(O)CCCC1=O,,-3.87% (inactive)
COc1cc2nc(/C=C/c3ccc(N(C)C)cc3)sc2cc1SC,11.6 µM (active),
N#CC1=C(N)Oc2ccc3ccccc3c2C1c1cccnc1 (centres undefined),2.8 µM (active),

Compound,Potency,"activity, negative = inhibitor"
CC(C)NC(=S)N/N=C/c1sc(N2CCCCC2)nc1-c1cccs1,,-29.2% (inactive)
S=C(Nc1ccccc1)N1CCn2c1nc1ccccc12,,-0.0104% [at 36.9 µM] (inactive)
CCCCN(CCCC)c1ccc(/C=C/c2ccnc3ccccc23)cc1,23.1 µM (active),
COc1ccc2c(c1)c1nc3ccccc3nc1n2Cc1ccc(OC)c(OC)c1,18.4 µM (active),
COc1cc(/C=C(\C#N)c2nc3ccccc3[nH]2)ccc1O,,32.8% (inactive)
CCCn1nnc(NC(=S)NC(=O)c2ccccc2OC)n1,,1.76% (inactive)
CC(C)(C)NC(=S)N/N=C\c1ccc(-c2ccc([N+](=O)[O-])cc2)o1,18.4 µM (active),
O=C(c1[nH]c(C(F)(F)F)nc1-c1ccccc1)N1CCN(c2cccc(C(F)(F)F)n2)CC1,2.8 µM (active),
c1cncc(-c2nc(NCc3cccs3)c3ccccc3n2)c1,,-5.28% (inactive)
C=CCN1C(=O)/C(=C2/Sc3ccc(OC)cc3N2CC)SC1=S,13 µM (active),
COCCOC(=O)c1[nH]c2c(c1C)C(=O)CC(c1ccccc1)C2 (centres undefined),1.77 µM (active),
CCCN1CCc2c(sc(NC(=O)c3ccc(S(=O)(=O)N(C)c4ccccc4)cc3)c2C(N)=O)C1,23.1 µM (active),
CC(=O)Nc1sc(/C(C#N)=C/c2ccc(Cl)c(Cl)c2)nc1-c1ccc(C)cc1,2.59 µM (active),
C=CCNC(=S)N/N=C(\C)c1ccc(OC)cc1,,-23.5% (inactive)
COc1cc(C2C(C#N)=C(N)Oc3cc(O)ccc32)cc2c1OCO2 (centres undefined),15.8 µM (active),
COc1cc(C2Sc3ccccc3NC3=C2C(=O)OC3)cc(OC)c1OC (centres undefined),17.7 µM (active),
COCCNC(=S)N/N=C(\C)c1ccccc1O,,3.87% (inactive)
COc1cc(/C=N\Nc2ccc([N+](=O)[O-])cc2)ccc1OCC(=O)Nc1ccc(C)c(C)c1,0.651 µM (active),
CC1(C(=O)NCc2ccccc2)Cc2c(-c3ccc(C(N)=O)cc3)ccnc2O1 (centres undefined),7.9 µM (active),
COc1ccc(C(=O)NC2CCCc3ccccc32)cc1[N+](=O)[O-] (centres undefined),8.86 µM (active),
CSc1ccccc1NC(=O)COC(=O)/C=C/c1ccco1,,4.47% (inactive)
CCCCCCN1C[C@H](O)[C@@H](n2cc(COC(=O)c3ccccc3)nn2)C[C@@H]1c1ccc(C)cc1,,-0.577% (inactive)
COc1cccc(N2CCN(Cc3nc4scc(-c5ccccc5)c4c(=O)[nH]3)CC2)c1,9.94 µM (active),

Compound,Potency,"activity, negative = inhibitor"
Cc1cccc(N2CCN(C(=O)c3ccncc3)CC2)c1C,9.94 µM (active),
CN1/C(=C\C=C(C#N)C#N)C(C)(C)c2ccccc21,16.4 µM (active),
CC(=O)Nc1ccc(S(=O)(=O)N2CCSc3ccccc32)cc1,2.5 µM (active),
O=C(Cn1nc2c(cc1=O)CCCC2)NCc1ccc(Cl)cc1,16.4 µM (active),
Cc1ccc(-c2nc(-c3cc4cccc(OCc5cccc(F)c5)c4oc3=O)no2)cc1,23.1 µM (active),
Cc1cc2cc(C#N)c(SCC(=O)Nc3nonc3C)nc2cc1C,23.1 µM (active),
COc1cc(/C=C2\SC(=S)N(Nc3ncc(C(F)(F)F)cc3Cl)C2=O)ccc1O,20.6 µM (active),
COC(=O)Nc1ccc(S(=O)(=O)N2CCCc3ccccc32)cc1,5.59 µM (active),
Nc1c(C(=O)Nc2ccc(F)cc2)sc2nc(-c3cccs3)cc(C(F)(F)F)c12,2.91 µM (active),
CCOc1cc(C(=O)NN=C2CCCC2)cc(OCC)c1OCC,,4.99% [at 36.9 µM] (inactive)
CC[n+]1ccccc1/C=C/c1ccc(N(C)C)cc1,23.1 µM (active),
COc1cc(OC)cc(C(=O)N/N=C/c2ccc(OC)c(COc3ccc4ccccc4c3)c2)c1,12.5 µM (active),
CCN(CC)c1ccc2cc(-c3nc(-c4ccc(Cl)cc4Cl)cs3)c(=O)oc2c1,,-4.58% (inactive)
CC(=O)Oc1ccc(N2C(=O)c3cccc4c([N+](=O)[O-])ccc(c34)C2=O)cc1,,22.2% (inactive)
Cc1ccc(/C=N/NC(=O)c2cc(C)oc2C)cc1,7.04 µM (active),
COc1cccc(Cn2c(-c3nonc3NC(C)=O)nc3ccccc32)c1,9.2 µM (active),
CCOc1ccc(CN2C(=O)c3ccccc3Sc3ccc(C(=O)O)cc32)cc1,7.31 µM (active),
CN(C)c1ccc(/C=C/c2ccnc3ccccc23)cc1C=O,6.51 µM (active),
CCOc1ccc(NC(=O)N2CC=C(c3c[nH]c4ccccc34)CC2)cc1,2.59 µM (active),
C=C(C(=O)c1ccccc1)C(C(=C)C(=O)c1ccccc1)c1ccc(OC)cc1,3.96 µM (active),
